PubChem BioAssay AID686970 (National Center for Advancing Translational Sciences (NCATS), 2013)
The whole screen tested about 360,000 compounds, of which about 6,000 (1.7%) were called active. A call without a number means that no potency is given here. Inconclusive results (about 8%) are left out. The call rests on the fitted dose curve; in most records, active means well fitted cell-killing curve with a large enough effect; inconclusive means small, poorly fitted or top-dose-only effect, or effect the other way; inactive means flat fitted curve, though single readings scatter. This excerpt belongs to a sample that is enriched for actives.

Experiment: qHTS for induction of synthetic lethality in tumor cells producing 2HG: qHTS for the HT-1080-NT fibrosarcoma cell line;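 further: NT is the 2HG producing partner of a matched IDH1 knockdown line; nearly all actives have a fitted effect of over 55% in size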
Conditions: HT-1080-NT fibrosarcoma viability, CellTiter-Glo ATP luminescence, 48 h; series mostly up to 46.1 µM
Summary of the method: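 Read-out is CellTiter-Glo luminescence after 10 minutes at room temperature, following 48 hours' compound treatment of HT-1080-NT cells (750 cells/well, RPMI, 5% FBS, 37 degrees C).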
Potency means the concentration at half of the fitted maximal effect.

SMILES	Potency
CC1CCCC(NC(=O)COC(=O)c2ccccc2C(=O)N(C)C2CCCCC2)C1C (centres undefined)	inactive
CCOc1cc(C=NNC(=O)CCCC(=O)NN=Cc2ccc(O)c(OCC)c2)ccc1O	inactive
Cc1cccc(NC(=O)C(C)SCc2ccccc2)c1 (centres undefined)	inactive
Brc1ccc2nc(N3CCCC3)sc2c1	inactive
O=c1c([N+](=O)[O-])cccn1Cc1ccc(F)cc1Cl	14.6 µM (active)
CCOC(=O)[C@]12CCCC=C1N(Cc1ccc(Cl)cc1Cl)C(=O)[C@H](CC(=O)N1CCCCC1)C2	inactive
COc1ccc(-c2csc(Nc3cccc(C)n3)n2)cc1OC	inactive
COc1ccc(C(=O)N2CCCCC2c2cc(C(=O)Nc3ccc(F)c(Cl)c3)no2)cc1 (centres undefined)	inactive
COc1ccc(CNC(=O)Cc2ccc(-c3ccccc3)cc2)cc1OC	14.6 µM (active)
O=S1(=O)CC(N2CCN(Cc3ccccc3F)CC2)CN1Cc1cn(Cc2cccc(C(F)(F)F)c2)nn1 (centres undefined)	inactive
O=C(NNS(=O)(=O)c1ccc(F)cc1)c1ccc([N+](=O)[O-])cc1Cl	inactive
COc1cccc(C(=O)Nc2ccc3nc4n(c(=O)c3c2)CCCCC4)c1	inactive
CC(NC(=O)c1ccc(N2CCNCC2)c([N+](=O)[O-])c1)C12CC3CC(CC(C3)C1)C2 (centres undefined)	16.4 µM (active)
CCc1ccccc1NC(=O)[C@@H]1CCC(=O)N1C1OC(=O)c2c1ccc(OC)c2OC (some centres undefined)	inactive
c1ccc2c(c1)nnn2-c1ccncc1	inactive
COc1ccc(OC)c(NC(=O)N[C@H](Cc2ccccc2)C(=O)NN)c1	inactive
CN(c1ccccc1)S(=O)(=O)c1ccc(Cl)c(C(=O)NCCc2c[nH]c3ccccc23)c1	inactive
CN(C)CCNC(=O)Nc1cccc(Cl)c1Cl	inactive
CN(C)C(=O)COC(=O)c1cccc(S(=O)(=O)N2CC3(C)CC2CC(C)(C)C3)c1 (centres undefined)	inactive
CCOC(=O)[C@]12CCC=C1N(CCC1=CCCCC1)C(=O)[C@H](CC(=O)NCc1ccc(C)o1)C2	inactive
CC1=C(C(=O)N(C)C)CC(CC(=O)NCCN2CCOCC2)C(=O)N1Cc1ccccc1 (centres undefined)	inactive
Cc1ccc2sc(N(CCN(C)C)C(=O)/C=C/c3cccs3)nc2c1C	inactive

SMILES	Potency
CCC1NC(=O)c2cccnc2-n2c1nc1ccc(C)cc1c2=O (centres undefined)	inactive
CC(=O)c1ccccc1NC(=O)COC(=O)C1COc2ccccc2O1 (centres undefined)	inactive
O=S(=O)(NCc1cccnc1)c1ccc(Br)s1	inactive
CC(C)(C)CC(=O)Nc1nc(C(N)Cc2ccc(C(F)(F)F)cc2)cs1 (centres undefined)	16.4 µM (active)
COc1cc2nc(N3CCCN(C)CC3)nc(NC3CC3)c2cc1OC	inactive
CCOC(=O)[C@]12CCCC=C1N(CCC1=CCCCC1)C(=O)[C@H](CC(=O)NCCCOC)C2	inactive
OC[C@@H]1CN(Cc2ccc(Cl)cc2)C[C@H](n2cnc3c(NCc4ccncc4)ncnc32)O1	inactive
O=C1NC[C@@H](CCCCN2CCN(CCc3ccc(O)cc3)C(=O)C2=O)N(CC2CCCCC2)C1=O	inactive
O=C1COc2ccc(S(=O)(=O)Nc3ccc(OC(F)(F)F)cc3)cc2N1	inactive
COc1ccc(C(=O)N/N=C2\CCS(=O)(=O)c3ccc(F)cc32)cc1OC	20.6 µM (active)
O=C(NC1=CC(=O)c2ccccc2C1=O)c1ccccc1	7.31 µM (active)
Cc1[nH]n(C)c(=O)c1C(=O)c1c(-c2c(Cl)cccc2Cl)noc1C	20.6 µM (active)
COc1ccc(CCn2c3c(c(=O)[nH]c2=S)CN(C(C)C)CN3)cc1OC	inactive
CCc1nc(C)cn1S(=O)(=O)c1cc([N+](=O)[O-])ccc1Cl	4.11 µM (active)
COC(=O)C[C@H]1C=C[C@@H](NS(=O)(=O)c2ccc(C)cc2)[C@@H](CO)O1	inactive
CCN(CCCCOC(=O)c1ccc(OC)c(OC)c1)C(C)Cc1ccc(OC)cc1 (centres undefined)	18.4 µM (active)
N#Cc1cccc(NC(=O)c2cc(C3CCCCN3C(=O)CCc3ccccc3)on2)c1 (centres undefined)	inactive
Brc1ccc2nc(-c3ccccc3)c(Cc3ccccc3)n2c1	inactive
O=C1CC(c2ccccc2)=NN1c1ccc([N+](=O)[O-])cc1	14.6 µM (active)
O=C(COC(=O)c1ccc([N+](=O)[O-])cc1Cl)NC(=O)c1ccccc1	inactive
O=C(/C(=C/c1cccc(Cl)c1)c1nc2ccccc2[nH]1)c1ccccc1	5.17 µM (active)
Nc1nc(NCC2CCCO2)nc(Nc2ccccc2F)c1[N+](=O)[O-] (centres undefined)	inactive

SMILES	Potency
O=C(C(=O)N1CCC(c2ccccc2)CC1)c1ccccc1	inactive
COCCCNC(=O)Cn1cc(/C=C(\C#N)C(=O)N2CCN(c3ccccc3)CC2)c2ccccc21	inactive
Cc1ccc(-c2nc3ccc(Br)cn3c2Cc2ccccc2C(F)(F)F)cc1	inactive
COc1ccc(NS(=O)(=O)c2ccc(NC(=O)c3ccc(N(C)S(C)(=O)=O)cc3)cc2)cc1	18.4 µM (active)
CCOCc1nnc(NC(=O)CSc2ccc(C)cc2)s1	inactive
O=C(O)C(=Cc1ccc([N+](=O)[O-])cc1)CCc1ccccc1	inactive
COc1ccc(CCNS(=O)(=O)c2cccc3cccnc23)cc1OC	inactive
CN(C)CCNC(=O)/C(=C/c1cccc([N+](=O)[O-])c1)NC(=O)c1ccccc1	inactive
CN(C)CCNC(=O)c1ccc(Cl)c2cc3ccccc3nc12	20.6 µM (active)
COc1ccc(-c2cc3c(c4c2ccn4C)C2CCC3C2)cn1 (centres undefined)	inactive
CCOC(=O)CSC1=C(C#N)C(c2sccc2C)CC(=O)N1 (centres undefined)	2.51 µM (active)
COc1ccc([C@H]2C[C@@H](n3cc(COC(=O)c4ccccc4)nn3)[C@H](O)CN2C(=O)c2cccs2)cc1	inactive
O=C(C=CC(=O)Nc1ccc(F)cc1F)Nc1ccc(F)cc1F	inactive
Cc1cccc(-c2cnc(C(O)c3ccc4ccccc4c3)[nH]2)c1 (centres undefined)	inactive
COc1cccc(/C=N/Nc2ncc(C(F)(F)F)cc2Cl)c1O	16.4 µM (active)
COc1ccccc1N1CC(C(=O)Nc2ccc(S(=O)(=O)N3CCOCC3)cc2)CC1=O (centres undefined)	inactive
NS(=O)(=O)c1ccc(CNC(=O)c2cc(S(=O)(=O)N3CCOCC3)ccc2N2CCCC2)cc1	inactive
COCCOC(=O)c1[nH]c2c(c1C)C(=O)CC(c1ccc(OC)cc1)C2 (centres undefined)	inactive
Cc1ccc([C@H]2N[C@]3(CCCN(Cc4ccccc4)C3=O)[C@H]3C(=O)N(Cc4ccccc4)C(=O)[C@@H]23)cc1	inactive
COc1cccc(-n2c(SCC(=O)c3c[nH]c4ccccc34)nc3ccccc3c2=O)c1	inactive
O=C(Nc1ccccc1)c1nnsc1S(=O)(=O)c1ccc(Cl)cc1	20.6 µM (active)
CC1(C(=O)NS(=O)(=O)C2CC2)CCCN(C(=O)CSc2ccccc2)C1 (centres undefined)	inactive

SMILES	Potency
Cc1cccc(C)c1NC(=O)CN1CCN(c2ccc(F)cc2)CC1	inactive
CCCCC(=O)NC(c1ccc(OC)c(OC)c1)c1ccc2cccnc2c1O (centres undefined)	14.6 µM (active)
COCc1cccc(-c2csc(C(O)c3ccc(F)cc3)n2)c1 (centres undefined)	inactive
CCCS(=O)(=O)NC(=O)C1(C)CCCN(C(=O)c2cc(C)on2)C1 (centres undefined)	inactive
Cc1cc(=O)oc2cc(OCCC[n+]3ccccc3)ccc12	inactive
CCOc1ccc(CCN2C(=O)c3cccnc3C2=O)cc1OCC	inactive
COc1cccc(CNc2nc(NCc3ccccc3OC)nc3ccsc23)c1	23.1 µM (active)
CCCNC(=O)C1(C)CCCN(Cc2c(C)nn(-c3ccccc3)c2C)C1 (centres undefined)	inactive
Cc1ccnc(SC2CC(=O)N(c3ccccc3)C2=O)n1 (centres undefined)	inactive
Cc1ccc(-c2ccc(CN3C(C)C(=O)N(Cc4cn(CCC5OCCCO5)nn4)CCS3(=O)=O)cc2)cc1 (centres undefined)	inactive
COC(=O)C[C@@H]1C=C[C@@H](NC(=O)c2ccc3c(c2)OCO3)[C@@H](CO)O1	inactive
CC(C)N1C(=O)c2ccccc2NC(=O)C1C(=O)NCc1cccs1 (centres undefined)	inactive
CCOC(=O)N1CCN(C(=O)c2ccccc2N(Cc2ccccc2)S(=O)(=O)c2ccc(OC)cc2)CC1	3.26 µM (active)
Cc1ccc(Cc2c(-c3ccc(C)cc3)nc3c4ccccc4ccn23)cc1	inactive
CSc1ccccc1NC(=O)COC(=O)CCCOc1ccc(C)cc1	inactive
COc1ccc(-c2c(C)cc3oc(=O)cc(-c4ccccc4)c3c2C)cc1OC	inactive
O=C(Nc1ccc(Cl)cn1)c1ccccc1-c1ccccc1	inactive
CC(C)CN1CCC1(C)C(=O)Nc1ccc(OC(F)F)cc1 (centres undefined)	inactive
Cc1ccc(NC(=O)N2CCC(C(=O)NCc3ccc(F)cc3)CC2)cc1	inactive
COc1cc(OC)c2c(-c3cccc(-c4cccc(N)c4)c3)cc(=O)oc2c1	6.51 µM (active)
OC(c1ccccc1)c1nc(/C=C/c2ccc(C(F)(F)F)cc2)cs1 (centres undefined)	inactive
CC1(C)CC(=O)C=C(c2ccc(COC(=O)c3cc(F)cc(F)c3)cc2)C1=O	inactive

SMILES	Potency
COc1ccccc1Cc1c(-c2ccc(Cl)cc2)nc2c3ccccc3ccn12	inactive
COc1cccc(-n2cc3c(c2-c2ccccc2)c(=O)n(C)c(=O)n3C)c1	inactive
O=C(O)c1ccc(NC(=O)c2cn(-c3ccccc3)nc2-c2ccc(Cl)cc2)cc1	9.2 µM (active)
CCc1nc2ccc(C(=O)N(C)Cc3ccco3)cn2c1N(C)C(=O)Cc1ccccc1	inactive
CCCC(O)(CCC)C(=O)NN(C(=O)CCl)c1cccc(C)c1	6.51 µM (active)
Cc1nn(C)c(C)c1NS(=O)(=O)c1ccc(OC(F)(F)F)cc1	inactive
NC(=O)NC(CC(=O)NNC(=O)c1ccccn1)c1ccc(Cl)cc1 (centres undefined)	inactive
Cc1ccccc1C1=N/C(=C/c2cccnc2)C(=O)O1	inactive
CCOC(=O)C(C(=O)c1ccccc1)C(c1ccccc1)c1nccc2ccccc12 (centres undefined)	inactive
CCCCNC(=O)C[C@@H]1C[C@@]2(C(=O)OCC)CCC=C2N(Cc2ccco2)C1=O	inactive
CC(C)CCOc1ccc(C(=O)Nc2cc(S(=O)(=O)N3CCOCC3)ccc2N2CCOCC2)cc1	inactive
O=c1c2c3c(sc2n(CCN2CCCC2)c(=O)n1Cc1ccccc1)CCCCC3	inactive
CCOC(=O)/C(=N\Nc1ccccc1Cl)N(C)C1CCS(=O)(=O)C1 (centres undefined)	inactive
Cc1cccc(CNC(=O)c2sc(=O)n(Cc3ccccc3C)c2C)c1	inactive
Cc1nc2c(OCc3ccc(Cl)cc3)cccn2c1N(C)Cc1cccs1	16.4 µM (active)
O=C(c1cccs1)N1C[C@H](n2cc(C3CC3)nn2)[C@@H](O)C[C@@H]1c1ccccc1	inactive
Cc1sc2nc(-c3ccccc3F)oc(=O)c2c1C	inactive
O=C(NCc1ccccc1)c1ccc(S(=O)(=O)Nc2cccc(C(F)(F)F)c2)cc1	inactive
Cc1cccc(C(=O)Nc2ccc(C(=O)N/N=C/c3cccc(C)n3)cc2)c1	inactive
CN(C)CCN(C(=O)CN1C(=O)c2ccccc2C1=O)c1nc2cc3c(cc2s1)OCCO3	inactive
O=C(OC12CC3CC(CC(C3)C1)C2)c1ccc(NCc2cc(O)ccc2O)cc1	14.6 µM (active)
